PubChem BioAssay (Tox21)
Results filed as inconclusive are left out. A number with no mark means an inactive call. Activity calls are given as the source filed them. The call rests on the fitted dose curve; in most records, active means well fitted cell-killing curve with a large enough effect in the repeat runs; inconclusive means weak or mixed curves, or effect the other way; inactive means flat fitted curve, though single readings scatter.

experiment: qHTS assay to identify small molecule antagonists of the estrogen receptor alpha (ER-alpha) signaling pathway using the BG1 cell line in the presence of 0.1 nM 17-beta-estradiol - cell viability counter screen (AID 1259241); conditions: VM7Luc4E2 (BG1) viability, CellTiter-Fluor protease, 22 h, 0.1 nM estradiol agonist added; series mostly up to 92.4 µM; further: nearly all actives have a fitted effect of over 40% in size
Excerpt: National Center for Advancing Translational Sciences [NCATS]
NIH Chemical Genomics Center [NCGC]
U.S. Environmental Protection Agency [EPA]
National Institutes of Environmental Health Sciences [NIEHS]
National Toxicology Program [NTP]
U.S. Food and Drug Administration [FDA]
Estrogen receptor (ER), a member of the nuclear hormone receptor plays an important role in development, metabolic homeostasis and reproduction. Two subtypes of ER, ER-alpha and ER-beta, have similar expression patterns with some uniqueness in both types. Endocrine disrupting chemicals (EDCs) and their interactions with steroid hormone receptors like ER causes disruption of normal endocrine function. Therefore, it is important to understand the effect of environmental chemicals in ER signaling pathway. For identifying ER antagonists, VM7Luc4E2 cell line was used to screen against Tox21 compound libraries.
VM7Luc4E2 cell line (provided by Denison MS, University of California) endogenously express full-length ER-alpha and is stably transfected with a plasmid containing four estrogen responsive elements (ERE) upstream of a luciferase reporter gene. The current screening for identification of ER-alpha inhibitors against Tox21 compound libraries used lower concentration (0.1 nM) of 17beta-Estradiol as a stimulator. The cytotoxicity of the Tox21 compound libraries against VM7Luc4E2 cell line was tested by measuring live-cell protease activity using CellTiter-Fluor assay in the same wells.
Tox21 Assay Protocol Summary:
VM7Luc4E2 cells were cultured in phenol red free assay medium containing 10% charcoal stripped FBS for 5 days prior to the assay. The cells were dispensed at 4,000 cells/well in 4 uL of assay medium into white wall/solid-bottom 1536-well plates (Corning Life Sciences, Corning, NY) using a Multidrop Combi (ThermoFisher Scientific, Waltham, MA) dispenser. After the assay plates were incubated at 37C and 5% CO2 for 24 hr, 23 nL of compounds dissolved in DMSO, positive controls or DMSO only was transferred to the assay plates by a Pintool station (Kalypsys, San Diego, CA). The transfer of compounds was followed by the addition of 1 uL of 0.1 nM (final concentration) agonist (17beta-Estradiol)/assay medium using a Flying Reagent Dispenser (FRD, Aurora Discovery, San Diego, CA). The plates were incubated at 37C and 5% CO2 for 22 hr. For cytotoxicity assay, 1 uL of CellTiter-Fluor reagent (Promega Corporation, Madison, WI) was added to each well using the FRD and after 30 min incubation at 37C and 5% CO2, The fluorescence intensity was measured using ViewLux plate reader (PerkinElmer, Shelton, CT).
On the % scale 0 is the no-effect control and ±100 the full control effect.

Structure (SMILES) | activity change, negative = cytotoxicity | outcome
CCC(C)S (stereo not given) | 5.76% [at 3.27 µM] | 
CC(C)(O)C(=O)c1ccccc1 |  | inactive
CCOC(=O)c1c(C)n(C)c2ccc(O)cc12 |  | inactive
CCOC(=O)c1cccc(N)c1 |  | inactive
COc1ccc2c(c1)c(CC(=O)OCC(=O)O)c(C)n2C(=O)c1ccc(Cl)cc1 |  | inactive
Brc1c(NC2=NCCN2)ccc2nccnc12 |  | inactive
CC(=O)CC(C)C |  | inactive
Nc1ccccc1S(=O)(=O)O |  | inactive
Nc1nc2c(ncn2COC(CO)CO)c(=O)[nH]1 |  | inactive
NC(=O)c1ccc(N)cc1 |  | inactive
Cc1ccc(Cl)cc1Cl |  | inactive
O=Cc1cccc([N+](=O)[O-])c1 |  | inactive
CCC(=O)OC(C)c1ccccc1 (stereo not given) |  | inactive
N[C@H]1CN(c2c(F)cc3c(=O)c(C(=O)O)cn(C4C[C@H]4F)c3c2Cl)CC12CC2 (stereo not given in full) |  | inactive
N=C(N)c1ccc(OCCCOc2ccc(C(=N)N)cc2)cc1 |  | inactive
COc1c(N2C[C@@H]3CCCN[C@@H]3C2)c(F)cc2c(=O)c(C(=O)O)cn(C3CC3)c12 |  | inactive
COc1ccccc1OCC(O)CN1CCN(CC(=O)Nc2c(C)cccc2C)CC1 (stereo not given) |  | inactive
C1OCOCO1 |  | inactive
NC(=O)c1ccc([N+](=O)[O-])cc1 |  | inactive
O=C(O)CNC(=O)c1ccc([N+](=O)[O-])cc1 |  | inactive

Structure (SMILES) | activity change, negative = cytotoxicity | outcome
O=C1OC(=O)C2CCCCC12 (stereo not given) |  | inactive
CC(=O)Nc1c(I)cc(I)c(C(=O)O)c1I |  | inactive
Nc1c[n+](N2CCOCC2)no1 |  | inactive
OCCCC1CCCCC1 |  | inactive
CCN(CC)CCNC(=O)c1cc(S(C)(=O)=O)ccc1OC |  | inactive
CC(C)NCCCC1(C(N)=O)c2ccccc2-c2ccccc21 |  | inactive
CC1(C)C(O)C(C)(C)C1O (stereo not given) |  | inactive
O=C1CC2CC1C1CCCC21 (stereo not given) |  | inactive
C[C@H](NC(CCc1ccccc1)C(=O)O)C(=O)N1CCC[C@H]1C(=O)O (stereo not given in full) |  | inactive
CC[N+](C)(C)c1cccc(O)c1 |  | inactive
CCCCCCCCCCCC |  | inactive
CCOC(=O)[C@H](CCc1ccccc1)N[C@@H](C)C(=O)N1[C@H](C(=O)O)C[C@@H]2CCC[C@@H]21 |  | inactive
C[N+](C)(C)CCCCCC[N+](C)(C)C |  | inactive
O=C(O)c1ccccc1OP(=O)(O)O |  | inactive
C=COCC1CCC(CO)CC1 (stereo not given) |  | inactive
CCCc1cc(C(N)=S)ccn1 |  | inactive
N[C@H](C(=O)O)c1ccc(O)cc1 | 8.37% [at 19 µM] | 
CCCCNC(=O)NCCCC |  | inactive
O=c1[nH]c(=O)n([C@H]2C[C@H](O)[C@@H](CO)O2)cc1I |  | inactive
CCc1ccc(O)c(OC)c1 |  | inactive
